According to PubChem BioAssay AID651791 (National Center for Advancing Translational Sciences (NCATS), 2012):
Records with an inconclusive call do not appear. Active and inactive are the calls of the source. Calls follow the shape of the dose curve; as a rule, active = well fitted inhibition curve with a large enough effect; inconclusive = small, poorly fitted or top-dose-only effect; inactive = no such curve, though single readings can be large or run the other way.

Experiment: InCell qHTS Assay for Inhibitors of the mTORC1 Signaling Pathway in MEF (Tsc2-/-, p53-/-) Cells: Hit Validation;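 also: phospho-S6 Ser235/236 signal normalized to propidium iodide cell count per well; nearly all actives have a fitted effect of over 75% in size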
Settings: phospho-rpS6 immunofluorescence, 24 h; activity change, negative = inhibition: at 38.3 µM (top of the series)
Potency is read from the fitted curve at half-maximal effect.

| Structure (SMILES) | activity change, negative = inhibition [%] | Potency |
| --- | --- | --- |
| Oc1ccc(NCc2ccc(OCc3ccccc3Cl)cc2)cc1 | -100 |  |
| CCc1ccc(S(=O)(=O)N(C(=O)Oc2ccccc2)c2ccc3oc(C)c(C(=O)OC)c3c2)cc1 | -12.1 |  |
| COc1ccccc1N1CCN(C(=O)c2cnc(N3CCCCC3)c3ccccc23)CC1 | -100 |  |
| Cn1ccc2c(OCC(=O)Nc3ccc(OC(F)(F)F)cc3)cccc2c1=O | -100 |  |
| CCN1CCOC(=O)C1CC(=O)Nc1cc(C)ccc1OC (stereo not given) |  | 13.1 µM (active) |
| COc1cc(NC(=O)c2cccc3c2C(=O)N(C2CCCCC2)C3)cc(OC)c1OC | -100 |  |
| Cc1ccc([C@H]2Nc3ccc(S(=O)(=O)Nc4cccc(Cl)c4C)cc3[C@H]3C=CC[C@H]32)cc1 | -100 |  |
| COc1ccccc1CNC(=O)CCCn1c(=O)c2cccn2c2ccccc21 | -100 |  |
| CCCC1=Nc2cc(C(=O)NCCOC)ccc2Sc2ccccc21 | -100 |  |
| Cc1ccc(-c2nc3sccn3c2Nc2ccc(C)c(C)c2)cc1 | -100 |  |
| CCOc1ccc(S(=O)(=O)N(C(=O)c2ccncc2)c2ccc3oc(C)c(C(=O)OC)c3c2)cc1 | -100 |  |
| CCN1C(=O)c2ccccc2Sc2ccc(NC(=O)Cc3ccc(OC)cc3)cc21 | -100 |  |
| CC(C)Oc1cccc(C2CC(=O)Nc3cc4c(cc32)OCO4)c1 (stereo not given) | -9.58 |  |
| O=C(Nc1ccc(F)c(F)c1)c1ccc(F)c(S(=O)(=O)N2CCC3(CC2)OCCO3)c1 | -100 |  |
| Cc1ccc(C(=O)CC2(O)C(=O)N(Cc3ccccc3)c3ccccc32)c(C)c1 (stereo not given) | -100 |  |
| COc1ccccc1NC(=O)CSc1ccc(-c2ccccn2)nn1 | -100 |  |
| Cc1ccc(-c2nnc(Nc3cccc(Cl)c3)c3ccccc23)cc1S(=O)(=O)N1CCN(C)CC1 | -100 |  |
| COc1ccc2c(CNCCc3cccs3)c(C(=O)O)n(Cc3ccc(F)cc3Cl)c2c1 | -100 |  |
| Cn1nnnc1SCCCNCc1cc(Cl)ccc1OCc1ccc(F)cc1 | -100 |  |
| COc1ccc(-c2ccc(CCC(=O)O)n2-c2cc(Cl)ccc2O)cc1 | -100 |  |
| O=C(NCc1ccccc1)c1nc(S(=O)(=O)Cc2ccccc2)ncc1Cl |  | 5.85 µM (active) |
| Cc1cc(C)cc(NC(=O)c2cnn(-c3ccc(C)c(C)c3)c2C2CCNCC2)c1 | -19.5 |  |
| CN(C)c1ccc(-c2nc3ccccn3c2Nc2ccc3c(c2)OCCO3)cc1 | -100 |  |

| Structure (SMILES) | activity change, negative = inhibition [%] | Potency |
| --- | --- | --- |
| CCCCN(C)C(=O)CSc1c2c(nc3ccc(Cl)cc13)CCCC2 | -100 |  |
| COc1ccc2c(c1)CC(C(=O)Nc1cc(Cl)ccc1C)CO2 (stereo not given) | -100 |  |
| CCOc1c(Br)cc(C2CC(=O)Nc3cc4c(cc32)OCO4)cc1OC (stereo not given) | -100 |  |
| CCCCOc1cccc(C(=O)N(Cc2cccs2)c2ccc(OC)cc2)c1 | -3.36 |  |
| CCOc1ccc(NC(=O)CN2C(=O)C(c3ccc(Cl)cc3)=NC2(C)C)cc1 | -100 |  |
| CCOc1ccc(S(=O)(=O)Nc2ccc(OC)c(Cl)c2)c2cccnc12 | -100 |  |
| Cc1cccc(C)c1Nc1sc(C(=O)c2ccccc2)c(N)c1S(=O)(=O)c1ccccc1 | -100 |  |
| CCOC(=O)c1c(NC(=O)c2ccc(S(=O)(=O)N(C)C)cc2)sc2c1CCN(C)C2 | -26.7 |  |
| CCCCNC(=O)CSc1nc2nc(C)c(Cc3ccccc3C)c(C)n2n1 | -100 |  |
| COc1cc(CN(C(=O)COc2ccc(C)c(C)c2)c2ccccn2)cc(OC)c1OC | -100 |  |
| CC(C)CCNC(=O)c1cccc(Nc2nc3ccccc3n3nnnc23)c1 |  | 4.14 µM (active) |
| O=C(c1ccc(CS(=O)c2ccccc2Cl)o1)N1CCN(c2cccc(Cl)c2)CC1 (stereo not given) | -100 |  |
| Cc1ccc(C)c(N2CCN(CCCNC(=O)C3COc4ccccc4C3)CC2)c1 (stereo not given) | -100 |  |
| CCC1CCc2nc3sc(C(=O)Nc4ccc(C)cc4)c(N)c3cc2C1 (stereo not given) | -100 |  |
| CCOc1cc(CNc2ccc(O)cc2)cc(Cl)c1OCc1ccccc1 | -100 |  |
| Cc1ccc2c(c1)C(=O)C(=O)N2Cc1ccc(OC(C)C)cc1 | -16.8 |  |
| COc1cccc(-n2c(-c3ccco3)nc3c(cnn3-c3ccc(C)cc3)c2=O)c1 | -100 |  |
| Cc1ccc(C(=O)CC2(O)C(=O)N(Cc3ccccc3F)c3ccccc32)cc1 (stereo not given) | -100 |  |
| COc1cc(OC)c(NC(=O)Nc2ccc3c(c2)N(C)C(=O)c2ccccc2S3)cc1Cl |  | 13.1 µM (active) |
| CCOc1cc(CNCCSc2nnnn2C)cc(Cl)c1OCc1ccc(Cl)cc1 | -100 |  |
| CC(C)c1ccc(C2Sc3ccccc3NC3=C2C(=O)c2ccccc23)cc1 (stereo not given) | -100 |  |
| Cc1ccc(NC(=O)c2c(C)oc3ccc(O)c(CN(C)Cc4ccccc4)c23)c(C)c1 | -100 |  |
